Source: paper PMC4336329 (PLoS ONE, 2015)
In all, about 310,000 compounds went through this assay and about 14,000 (4.5%) showed an effect of 50% or more. The effect is printed as a negative number. The list comes from a sample in which strong results are over-represented; it also holds similar structures and randomly drawn compounds.

biological target: human ether-à-go-go-related gene (hERG) potassium channel (human, UniProt Q12809); test: primary screen, population patch clamp on CHO cells stably expressing hERG; higher = less effect of the substance
Sequence (Q12809 whole entry, looked up): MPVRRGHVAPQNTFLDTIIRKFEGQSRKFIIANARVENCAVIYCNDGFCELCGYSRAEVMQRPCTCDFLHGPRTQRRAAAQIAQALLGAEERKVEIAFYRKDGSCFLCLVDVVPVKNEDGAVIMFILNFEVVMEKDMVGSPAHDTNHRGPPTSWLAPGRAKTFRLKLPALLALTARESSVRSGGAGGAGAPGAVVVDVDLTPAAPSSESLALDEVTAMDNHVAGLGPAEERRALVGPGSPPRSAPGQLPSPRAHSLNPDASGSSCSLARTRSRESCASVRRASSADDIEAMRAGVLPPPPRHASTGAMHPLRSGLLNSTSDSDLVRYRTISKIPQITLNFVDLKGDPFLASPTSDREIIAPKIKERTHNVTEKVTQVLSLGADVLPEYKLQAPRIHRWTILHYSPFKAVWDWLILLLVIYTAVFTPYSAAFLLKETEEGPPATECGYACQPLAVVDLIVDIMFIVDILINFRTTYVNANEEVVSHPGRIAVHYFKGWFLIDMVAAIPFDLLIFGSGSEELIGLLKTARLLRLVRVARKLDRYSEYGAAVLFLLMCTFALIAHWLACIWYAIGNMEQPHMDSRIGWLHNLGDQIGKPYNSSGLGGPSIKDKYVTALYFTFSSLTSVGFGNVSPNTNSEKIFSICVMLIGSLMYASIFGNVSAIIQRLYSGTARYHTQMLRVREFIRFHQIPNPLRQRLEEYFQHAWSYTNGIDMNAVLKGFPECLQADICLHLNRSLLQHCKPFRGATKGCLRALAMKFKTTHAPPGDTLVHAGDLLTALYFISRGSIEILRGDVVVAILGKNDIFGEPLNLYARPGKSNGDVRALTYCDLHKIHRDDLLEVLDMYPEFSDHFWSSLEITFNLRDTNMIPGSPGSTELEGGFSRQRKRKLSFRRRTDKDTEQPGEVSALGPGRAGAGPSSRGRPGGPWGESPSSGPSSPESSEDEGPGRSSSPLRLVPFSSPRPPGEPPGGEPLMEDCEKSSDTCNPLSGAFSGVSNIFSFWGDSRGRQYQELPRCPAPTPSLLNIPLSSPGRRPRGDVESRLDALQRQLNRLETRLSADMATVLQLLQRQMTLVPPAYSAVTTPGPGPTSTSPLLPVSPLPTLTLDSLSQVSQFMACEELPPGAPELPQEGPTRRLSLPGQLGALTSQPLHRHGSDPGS
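Note: peak tail current of the secondary pulse compared with the same well before compound.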

Structure (SMILES) | hERG current change (%, negative = inhibition) at 10uM [%]
O=C(Nc1ccccc1Cl)c1ccc(=O)[nH]n1 | 8.03
C/C(=N/NC(=O)CNC(=O)c1cccs1)c1ccco1 | 11.7
Cc1ccc(SCCOCCN2CCOCC2)cc1.Cl | -1.55
Cc1ccc(C(=O)NCCCN2CCN(CCCNC(=O)c3ccc(C)cc3)CC2)cc1 | -67.5
CC(=O)Nc1ccc2c(c1)NC(=O)CC2 | 18.3
CCn1cc(CN2CCN(Cc3ccccc3)C(CCO)C2)c2ccccc21 (stereo not drawn) | -32
Cc1ccc(OCC(=O)N2CCN(C(=O)c3cccnc3)CC2)cc1 | -4.29
C=CCC1(CC=C)CCCN1C(=O)C1CCC(=O)N(CCc2ccc(Cl)cc2)C1 (stereo not drawn) | -60
CCOc1ccccc1-c1nc(-c2ccncc2)no1 | -15.8
Cc1ccc(NC(=O)OCc2cncs2)cc1 | 2.29
CCCCCC/C=C/c1ccc([C@H]2[C@H]3C=CC[C@@H](C)[C@@H]3C(=O)N2Cc2ccccc2)c(F)c1 | 4.76
CCN(CC)CCn1c(SCC(=O)NCc2ccccc2)nc2c(sc3ccccc32)c1=O | -29.3
COc1cc(C)c(CNCCc2c[nH]c3ccccc23)cc1C.O=C(O)C(=O)O | -36.9
CCOC(=O)c1ccc2c(c1)n(Cc1ccccc1)c(C)[n+]2CC.[O-][Cl+3]([O-])([O-])[O-] | -7.56
CSCCC(NC(=O)c1ccc(Cl)cc1Cl)C(=O)OC1CCCCC1=O (stereo not drawn) | -26.7
CC[C@@H](C)[C@H](NC(=O)Cc1c(C)c2cc3c(C)coc3c(C)c2oc1=O)C(=O)O | 6.21
COc1ccc(NC(=S)N(CCO)Cc2ccccc2)cc1 | 2.34
COc1ccc(S(=O)(=O)NC(CC(=O)N2CCC3(CC2)OCCO3)C(C)C)cc1 (stereo not drawn) | 10.9
O=C(NCc1ccco1)c1ccc2c(=O)n(CC3CCCO3)c(=S)[nH]c2c1 (stereo not drawn) | -1.68
O=C(O)C(=O)O.O=C(c1ccccc1)c1ccc(OCC(O)CNCc2ccc(F)cc2)cc1 (stereo not drawn) | -68.2
COc1cccc(NC(=O)CN(C)C(=O)c2oc3c(ccc4ccccc43)c2C)c1 | -0.74

Structure (SMILES) | hERG current change (%, negative = inhibition) at 10uM [%]
CC(=O)Nc1c(O)nc(SCC(=O)Nc2cccc(C)c2)[nH]c1=O | 14.8
Cc1ccc(CONC(=O)c2ccc(OC(F)F)cc2)cc1 | -30.9
C=CCNC(=O)c1cc(-c2ccc(Br)cc2)on1 | 1.88
O=C(Cn1c(NCCO)nc2ccccc21)NCCc1ccc(F)cc1 | 10.6
CCCNC(=O)C(Cc1cccc(C#N)c1)NC(=O)c1cccc([N+](=O)[O-])c1 (stereo not drawn) | -10.2
COc1cccc(CN2CCN(C(=O)c3ccc(-c4ccccc4)cc3)CC2)c1 | -38.3
COc1ccc(C2CC(c3cccs3)=NN2C(=O)CSc2nncn2C)cc1OC (stereo not drawn) | 4.67
Cn1ccnc1COc1ccc(C=O)cc1 | 10.4
O=C(C1COc2ccccc2O1)N1CCCC1 (stereo not drawn) | 16.8
Cc1nc2sc(C(c3cccs3)N3CCN(c4ccccc4)CC3)c(O)n2n1 (stereo not drawn) | -9.85
Cc1cccc(COc2coc(CN3CCN(C(=O)c4ccco4)CC3)cc2=O)c1 | -50.7
CC(=O)c1cc(NC(=O)c2ccccc2)c(=O)oc1/C=C/N(C)C | -12.1
CC1CCCCC1NCC(=O)NCc1ccc(F)cc1.O=C(O)C(=O)O (stereo not drawn) | -8.33
CN(C)Cc1ccccc1Sc1ccc(Br)cc1 | -15.6
CCn1cc2nc(SCC(=O)Nc3ccc(F)cc3F)n(Cc3ccccc3)c(=O)c2n1 | -40
COc1ccc(NC(C)=O)c(C)c1 | 18.2
COC(=O)c1c(C)n(-c2ccc(C)cc2)c2ccc(O)cc12 | -3.54
O=C(COc1ccccc1)Nc1ccccc1C(=O)NCc1ccco1 | -6.63
CCN(CC)C(=O)CSc1nc2ccccc2c(=O)n1CC1CCCCC1 | -61
O=C(C1COc2ccccc2O1)N1CCOCC1 (stereo not drawn) | 10.5
c1ccc(-c2nnc(-c3ccncc3)nc2-c2ccccc2)cc1 | -24.5

Structure (SMILES) | hERG current change (%, negative = inhibition) at 10uM [%]
CCCn1c(SC(C)C(=O)N2CCOCC2)nc2ccc(Br)cc2c1=O (stereo not drawn) | -56.1
Fc1cccc(CSc2ccc3nnc(-c4cccnc4)n3n2)c1 | -69
CCN(CC(=O)NCc1cccs1)C(=O)CCCOc1ccc(C(C)(C)C)cc1 | -52.6
O=C(/C=C/c1ccc(OC(F)F)cc1)Nc1cccc(S(=O)(=O)N2CCOCC2)c1 | 14.2
COC(=O)c1ccc(CN2CCC(n3nccc3NC(=O)C3CCCC3)CC2)cc1 | -67.7
CCC(C)(C)NC(=O)CN(Cc1ccccc1Cl)C(=O)CCC(=O)Nc1cc(C)ccn1 | -4.7
O=C(NCCN1CCCC1=O)C1CCC(=O)N(CCc2ccc(Cl)cc2)C1 (stereo not drawn) | -4.65
COC(=O)C1=CN(Cc2ccccc2)C=C(C(=O)OC)C1c1cc(F)ccc1F | -12.6
COCC(=O)N1CCCC(C(=O)c2ccc(C(F)(F)F)cc2)C1 (stereo not drawn) | -0.113
CC(C)(C)c1ccc(C(=O)N2CCCN(c3ccc([N+](=O)[O-])cn3)CC2)cc1 | -72.3
CC(C)CN(C(=O)CCC(=O)OCC(=O)N(C)c1ccccc1)c1c(N)n(CC(C)C)c(=O)[nH]c1=O | 10.7
COc1ccccc1NC(=O)CN1CCN(CC(=O)Nc2ccc(OC)c(OC)c2)CC1 | -24.4
COc1cccc(-c2nn(C)c3sc(C(=O)NCCCN(C)Cc4ccccc4)cc23)c1 | -52.2
O=C1N=C(N2CCOCC2)S/C1=C\C=C/c1ccccc1 | -58.2
O=C(NC(=S)Nc1ccccc1C(=O)O)c1ccc(-c2ccc(Br)cc2)o1 | 28.3
CCC1CSC(Nc2ccc(C(=O)/C=C/c3ccc(Br)cc3)cc2)=N1 (stereo not drawn) | 0.372
CN(CC(=O)Nc1ccccc1Cl)C(=O)COC(=O)c1ccc(Cl)nc1 | 4.99
CCNC(=S)N(CCc1c(C)[nH]c2ccc(F)cc12)Cc1cccnc1 | -26.5
Cc1ccc(C(=O)C2(C)C3c4cc(Br)ccc4OC(=O)C32C(=O)c2ccco2)cc1 (stereo not drawn) | 15.8
O=S(=O)(c1ccc(Br)cc1)N1CCN(c2ccc3nnc(-c4ccccc4)n3n2)CC1 | -32
O=C(NCc1ccco1)c1ccccc1NC(=O)C1CC(=O)N(c2ccc(Cl)cc2)C1 (stereo not drawn) | -78.4

Structure (SMILES) | hERG current change (%, negative = inhibition) at 10uM [%]
O=C(Oc1ccccc1)N(c1ccccc1)c1ccccc1 | 2.8
Cc1cc(N2CCC(C)CC2)nc2cccc(O)c12 | -28.7
Cc1cc(C)c2nc(SCC#N)cc(C)c2c1 | 13.5
O=C(CN1CCCCCC1)Nc1ccccc1Cl | 6.75
Cc1sc2ncnc(N3CCCCC3)c2c1C | -11.9
CCc1ccccc1NC(=O)N1CCCC(CCC(=O)N(C)CCc2ccccn2)C1 (stereo not drawn) | 13.1
Cc1cccc(NC(=O)COc2coc(CN3CCN(c4ccccc4)CC3)cc2=O)c1 | -7.9
COc1ccc2ccccc2c1CNCc1ccc(C)cc1.O=C(O)C(=O)O | -69.7
CC(C)C(NC(=O)c1ccccc1Br)c1ccccc1 (stereo not drawn) | 11.2
COc1cccc(-c2nn(-c3ccccc3)cc2CN(C)Cc2ccno2)c1 | 3.65
O=C(Nc1ccc2c(c1)OCCO2)C1CCCN(S(=O)(=O)c2cccc3nsnc23)C1 (stereo not drawn) | 4.93
O=C(OC1CCOC1=O)c1cncc(Br)c1 (stereo not drawn) | -15.7
CCOc1ccc(OCC(=O)N2CCC3(CC2)CC(=O)c2ccccc2O3)cc1 | -94.6
CCCCCn1nc(C(=O)N(CCOC)c2c(N)n(CCCC)c(=O)[nH]c2=O)c2ccccc2c1=O | -3.44
O=C(c1ccc([N+](=O)[O-])s1)N1CCN(c2ccc(C(F)(F)F)cn2)CC1 | -67.5
CCCOc1ccc(CSC(=N)N)cc1C(=O)OC.Cl | -0.181
C=CCNC(=S)NCC1COc2ccccc2O1 (stereo not drawn) | 19.6
O=C(c1cc(COc2ccc(F)cc2F)on1)N1CCN(C2CCCC2)C(=O)C1 | -25.8
